# Read-outs that look alike come from different tables or passages of the source. Screen size: about 13,000 compounds; about 3,200 (25%) showed an effect of 50% or more. The list shows a part of the results.
# Test system: P. falciparum stage V gametocytes
# Set-up: BacTiter-Glo ATP luminescence viability of purified stage V gametocytes in 384-well plates, per cent inhibition versus DMSO
# Conditions: 48 h, 5 µM, inhibitor
Compound,% Inhibition (% Inhibition) [%],% Inhibition [%]
CCCc1ccc2c(c1O)CCC(N(CCC)CCC)C2 (stereo not shown) [TCMDC-138031],,-27.54
CN1CCC(NCc2ccc(-c3ccc(S(=O)(=O)NC4CCC4)s3)cc2)CC1 [TCMDC-132232],,57.53
Cc1ccc(F)cc1S(=O)(=O)N1CCCCC(c2ccc(C(F)(F)F)cc2)=N1 [TCMDC-134531],,-12.63
Nc1c2c(nc3ccc(NC(=O)CCCCCCc4ccccc4)cc13)CCCC2 [TCMDC-139056],,74.85
O=C(Nc1cccc(-c2cccc(CN3CCCC3)c2)c1)c1cccc(Cl)c1 [TCMDC-132659],,85.38
Nc1ncc(-c2ccsc2)c2ccc(-c3cc(NCc4ccccc4)ncn3)cc12 [TCMDC-135660],,18.52
Nc1nc(N)c2c(ccc3c2ccn3Cc2ccc3c(c2)OCO3)n1 [TCMDC-137808],,102.2
Cc1[nH]c2ccccc2c1C1=CCN(CCCCC2(C)C(=O)Nc3ccccc32)CC1 (stereo not shown) [TCMDC-140740],,-83.27
COc1ccc(Br)cc1/C=C/C(=O)Nc1ccc(C2CCN(C)CC2)cc1 [TCMDC-133711],,12.54
COc1cc2nc(Nc3ccc(Oc4ccccc4)cc3)nc(Nc3ccc(Oc4ccccc4)cc3)c2cc1OC [TCMDC-138238],,-17.62
Cc1ccc(CN2CCCCC(NC(=O)c3cc4ccccc4s3)C2)cc1 (stereo not drawn) [TCMDC-141748],,-37.31
OC(c1ccc2ccccc2c1)C1CN(CCc2ccccc2)CCC1(O)c1ccccc1 (stereo not shown) [TCMDC-131995],,4.082
O=C(N/N=C/c1nc2ccccc2[nH]1)c1cccc([N+](=O)[O-])c1 [TCMDC-125792],,11.6
Cc1cccc(C)c1CNc1nc(N2CCOCC2)cc2c(C)c(C)[nH]c12 [TCMDC-134210],,43.54
CCCCCCN1CCCN(Cc2ccc(C(=O)Nc3ccc(C(C)C)cc3)cc2)CC1 [TCMDC-136423],,90.22
COc1ccc2nccc([C@@H](O)CN3CCC(NCc4cc5ccccc5[nH]4)CC3)c2n1 [TCMDC-140670],,14.92
CCCCCCN1CCCN(Cc2ccc(C(=O)Nc3cccc(CC)c3)cc2)CC1 [TCMDC-136412],,-23.63
CC1(C)OC[C@]2(C)[C@@H](CC[C@]3(C)C4=CC(=O)CCC4CC[C@@H]23)O1 (stereo partly shown) [TCMDC-137379],,35.88
Cc1ccc(C(=O)Nc2cccc(CN3CCCN(Cc4ccc(O)cc4)CC3)c2)cc1 [TCMDC-141815],,21.11
CC(CN(C)C)C(=O)Nc1cccc(-c2ccc(-c3nc4ccc(F)cc4[nH]3)cc2)c1 (stereo not shown) [TCMDC-137106],,-31.14
Cn1cnc(CCNC(=O)c2cccc(-c3ccc(-c4nc5cc(F)ccc5[nH]4)cc3)c2)c1 [TCMDC-132492],,7.487
N=C1N=C(N)NC2(CCCCC2)N1OCC1CCCCC1 [TCMDC-131617],,-29.76

Compound,% Inhibition (% Inhibition) [%],% Inhibition [%]
O=C(NC1CCCCC1)N(Cc1ccc(-c2ccc(CNC3CCCC3)cc2)cc1)C1CCN(Cc2ccccc2)CC1 [TCMDC-140639],,105.2
CCc1nc(N)nc(N)c1-c1ccccc1 [TCMDC-124296],,-28.74
O=C(NCCN1CCCCC1)N1CCCN(c2ncnc3cc(-c4ccccc4)sc23)CC1 [TCMDC-134392],,3.881
CCNc1cc(C(=O)N[C@@H](Cc2ccccc2)[C@H](O)CNCCc2cccc3ccccc23)cc(N2CCCC2=O)c1 [TCMDC-134568],,-9.566
CCCOc1cc(OCCC)cc(-c2ccc(C(=O)Nc3ccc4ccc(C)nc4c3)c(=O)[nH]2)c1 [TCMDC-141499],,82.34
CNC(=O)c1[nH]c(-c2ccccc2)nc1NC(C)=O [TCMDC-131315],,-0.1444
CCCCCN1CCCC(NS(=O)(=O)c2cccc(C(=O)Nc3cccc(C(F)(F)F)c3)c2)C1 (stereo not shown) [TCMDC-132768],,75.62
COc1ccccc1C(C)NCC(=O)Nc1cc(C(F)(F)F)ccc1Cl (stereo not shown) [TCMDC-125041],,-2.208
CCOC(=O)c1cc(C(=O)NCCCCN2CCC(c3cn(C)c4ccccc34)CC2)ccc1-c1ccc(C(F)(F)F)cc1 [TCMDC-138751],,1.206
COc1ccc(-n2c(=O)c3c(n4c(SC(C)C)nnc24)-c2ccccc2CC32CCCCC2)cc1 [TCMDC-125706],,19.59
O=C(Nc1cccc(-c2ccc(-c3nc4cc(C(F)(F)F)ccc4[nH]3)s2)c1)c1cccnc1 [TCMDC-136922],,0.1958
O=C(/C=C/c1ccc(Cl)c(Cl)c1)NCCCCCN1CCC(c2c[nH]c3ccccc23)C(O)C1 (stereo not shown) [TCMDC-139694],-6.926,
O=C(/C=C/c1ccc(C(F)(F)F)cc1)NCCCCCN1CCCN(C(=O)Nc2ccc(F)c(Cl)c2)CC1 [TCMDC-136107],,77.99
O=C(Cc1c[nH]cn1)Nc1cccc(-c2ccc(-c3nc4cc(F)ccc4[nH]3)s2)c1 [TCMDC-136953],,5.637
COc1ccc(CN2CCN(Cc3cc(Cl)ccc3O)CC2CCO)c(C)c1C (stereo not shown) [TCMDC-124638],,-22.47
O=C(CCc1nc2c(cnn2-c2ccccc2)c(=O)[nH]1)NC1CCSc2ccccc21 (stereo not shown) [TCMDC-124875],,-14.45
CCCN(CCCCNC(=O)c1ccc(-c2cccnc2)cc1)C1CCc2c(O)cccc2C1 (stereo not shown) [TCMDC-139071],,-19.52
CCCCC1(c2ccc(F)cc2)NC(=O)N(CC(=O)c2cc(C)n(Cc3ccco3)c2C)C1=O (stereo not shown) [TCMDC-125119],,0.3946
O=C(Nc1nc(-c2ccccn2)cs1)c1ccc(S(=O)(=O)N2CCc3ccccc32)cc1 [TCMDC-125432],,10.03
CC(C)(C)c1ccc(C(=O)Nc2cccc(Nc3c(C(=O)NCc4cccc(C(F)(F)F)c4)cnc4c(O)cccc34)c2)cc1.O=C(O)C(F)(F)F [TCMDC-139610],,57.39
CCN(CC(C)O)C(=O)c1ccc(-c2cccc(-c3nc4cccc(C)c4[nH]3)c2)cc1 (stereo not shown) [TCMDC-132502],,84.23
COc1cc(NC2=C(c3ccccc3)C(=O)c3ccccc32)ccn1 [TCMDC-135283],,73.83

Compound,% Inhibition (% Inhibition) [%],% Inhibition [%]
CC(=NO)C1=C(O)C(c2ccccc2)N(c2ccccc2)C1=O (stereo not shown) [TCMDC-131673],,13.72
CCn1cc(C=C2Oc3c(ccc(O)c3CN3CCCCC3C)C2=O)c2ccccc21 (stereo not shown) [TCMDC-124886],,27.57
COc1ccc(Cl)cc1NC(=O)C(C)Nc1ccc(-c2ccccc2)cc1 (stereo not shown) [TCMDC-123559],,-53.48
CCc1ccc(CN2CCC(NC(=O)c3ccc(-c4ccccc4F)s3)CC2)cc1 [TCMDC-134343],,-3.563
O=C(/C=C/c1ccc(Cl)cc1)NCCCCCN1CCCN(C(=O)Nc2ccc(Cl)c(C(F)(F)F)c2)CC1 [TCMDC-136100],,-19.2
Nc1ncc(-c2ccc3[nH]ccc3c2)c2ccc(-c3ccncc3)cc12 [TCMDC-133396],,22.16
COCCN(C(=O)Cc1cccs1)C(C(=O)NCc1ccc(OC)cc1)c1ccc(C(C)C)cc1 (stereo not drawn) [TCMDC-125625],,-2.779
Cc1ccc2nc(C)cc(NN=Cc3ccc(Cl)cc3)c2c1 [TCMDC-123976],,-8.095
CCOc1cc(C(=O)Nc2ccc3nc(N4CCCCC4)cc(C)c3c2)cc(OCC)c1OCC [TCMDC-125449],,-1.386
Cc1cc(N[C@@H](CC(C)C)C(=O)NCCOc2ccccc2)nc(NCC2CCCCC2)n1 [TCMDC-134919],,-82.39
CC(C)CC(C)NC(=O)C1Cc2c([nH]c3ccc(F)cc23)C2(CCN(Cc3ccccc3)CC2)N1 (stereo not shown) [TCMDC-141304],,-71.76
COc1ccc(N2CCN(CCCCNC(=O)c3ccc(NC(=O)c4cccc(Cl)c4)cc3)CC2)c(OC)c1 [TCMDC-138183],,74.19
CCCC(C)C(=O)N1CCOC(COCc2cccc(C(F)(F)F)c2)(c2ccc(Cl)cc2)C1 (stereo not drawn) [TCMDC-141953],,24.89
O=C(NC1CCN(CCCOc2ccnc3cc(Cl)ccc23)C1)c1ccc(Br)cc1 (stereo not drawn) [TCMDC-136147],,-6.07
Cc1cc(-c2cccc(CNC3CCN(C)CC3)c2)ccc1S(=O)(=O)NCc1ccccc1 [TCMDC-132379],,41.73
CC(C)n1ncc2c(C(=O)N3CCCC4CCCCC43)cc(C3CC3)nc21 (stereo not shown) [TCMDC-125305],,-1.205
O=C(Nc1ccc2c(c1)CCN(C1CCC1)CC2)c1ccc(-c2cn3ccccc3n2)cc1 [TCMDC-135460],,75.27
CCCCN1CC[C@@H](CCC(O)c2ccnc3ccc(OCCC(C)C)cc23)[C@@H](CC)C1 (stereo partly shown) [TCMDC-131481],,66.25
CS(=O)(=O)c1cccc(-c2cnc3[nH]cc(-c4ccc(C(=O)O)cc4)c3c2)c1 [TCMDC-136271],,0.4612
O=C(NCCCN1CCCC1=O)NCc1ccccc1 [TCMDC-123844],,3.062

# From publication PMC4552634, “A New Set of Chemical Starting Points with Plasmodium falciparum Transmission-Blocking Potential for Antimalarial Drug Discovery” (PLoS ONE, 2015)
